Consider 62 compounds from PubChem BioAssay AID1007 (NMMLSC, 2008).

By inhibition is commonly meant the change of the read-out against control, counted positive when it falls.

Among all 190,000 compounds or so, about 80 (0.04%) were called active. Rule as the data show it: active = inhibition above about 40%. A selection follows.

Bcl-2-like protein 1 (Homo sapiens), sequence (Q07817 whole entry, looked up): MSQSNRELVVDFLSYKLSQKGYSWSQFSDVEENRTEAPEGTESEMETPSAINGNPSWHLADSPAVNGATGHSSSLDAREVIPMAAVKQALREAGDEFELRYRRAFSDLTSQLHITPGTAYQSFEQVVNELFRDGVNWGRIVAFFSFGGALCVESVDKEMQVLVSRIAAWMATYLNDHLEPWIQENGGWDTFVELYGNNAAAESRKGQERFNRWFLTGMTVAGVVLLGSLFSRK

The assay addresses Bcl-2-like protein 1 (Homo sapiens) (UniProt Q07817). Description: inhibitors of Bim-Bcl-XL binding, primary screen, biochemical, multiplexed, bead flow cytometry, human Bcl-XL (AID 1007). Conditions: Bim peptide-Bcl-XL binding, fluorescence, at 10 µM, hits give high values.
Consider `COc1ccc(-c2[nH]ncc2CN(C)Cc2cccnc2)c(F)c1`, for which the inhibition was 0% (inactive).
With `Cc1ccc2c(c1)C1CN(C)CCC1N2S(=O)(=O)c1ccc(Oc2ccc([N+](=O)[O-])cc2)cc1` (configuration not stated) the figure was -1% (inactive); with `CS(=O)(=O)N(CC(=O)N/N=C/c1ccccn1)c1ccc(Oc2ccccc2)cc1`, -4% (inactive); with `CCOCCCNC(=O)C(=O)NCCCOCC`, -11% (inactive).
In the case of `O=C(COC(=O)Cc1ccc(F)cc1)Nc1cc(S(=O)(=O)N2CCOCC2)ccc1N1CCCC1`, the inhibition was -11% (inactive).
The value for `Cc1nc(N2CCC(C)CC2)c2c(C)c(C(=O)Nc3cc(F)ccc3C)sc2n1` was -5% (inactive); that for `Cc1ccc(C)c(CSc2nc(-c3ccco3)nc3c2c(=O)n(C)c(=O)n3C)c1` was -2% (inactive).
The value for `CCN(CC)CCn1c(/N=C/c2cc(Br)ccc2O)nc2ccccc21` was -11% (inactive).
The value for `O=[N+]([O-])c1ccccc1Nc1ccc(O)cc1` was -5% (inactive); that for `Cc1c(C(=O)O)nnn1-c1nonc1N` was 0% (inactive); that for `CN1CCN(C(CNS(=O)(=O)c2cccs2)c2cccnc2)CC1` (configuration not stated) was 0% (inactive).
Turning to `O=C(Cc1cccs1)N/N=C/c1ccc(OCc2ccccc2)cc1`, the inhibition is -4% (inactive).
With `O=C(Nc1ccc2oc(-c3ccccc3F)nc2c1)c1ccco1` the figure was 0% (inactive); with `O=c1c(Cl)c(NCc2ccc(F)cc2Cl)cnn1C12CC3CC(CC(C3)C1)C2`, -8% (inactive); with `COC(=O)c1ccc(OCC(O)CN(CCO)CC(O)Cn2ccc3ccccc32)cc1` (configuration not stated), -8% (inactive).
Regarding `CCc1ccc(-c2cc(C(=O)NN3CCN(C)CC3)c3ccccc3n2)cc1`, the inhibition was -6% (inactive).
The value for `COc1ccc(CCc2nnc(CCC(=O)NCc3cnn(-c4ccccc4C)c3)o2)cc1` was 0% (inactive); that for `Cc1ccc(NC(=O)Cn2cccc2C2=NC(c3ccccc3)CO2)c(C)c1` (configuration not stated) was -2% (inactive); that for `CC(Sc1nc2c([nH]c3ccccc32)c(=O)n1C)c1ccccc1` (configuration not stated) was -6% (inactive).
In the case of `O=C(Nc1ccccc1C(=O)N1CCOCC1)c1ccc(Cl)cc1`, the inhibition was 0% (inactive).
The value for `Cc1nnc(SCC2=C(C(=O)O)N3C(=O)C(NC(=O)Cn4nc(C)c(Cl)c4C)C3SC2)s1` (configuration not stated) was -6% (inactive).
Regarding `O=C(NC(CC(=O)N1CCN(c2ccccc2)CC1)c1ccccc1)c1ccccc1Cl` (configuration not stated), the inhibition was -6% (inactive).
With `COc1ccc(NC(=O)COc2ccc(C(=O)OCC(=O)N(C)C3CCS(=O)(=O)C3)cc2OC)cc1` (configuration not stated) the figure was -2% (inactive).
On to `Cn1c(CCC(=O)Nc2ccccc2F)nnc1SCC(=O)Nc1ccccc1Cl`, for which the inhibition is -5% (inactive).
With `COc1ccc(NC(=O)CC2C(=O)OCC3CCCCN32)cc1Cl` (configuration not stated) the figure was -4% (inactive).
In the case of `O=[N+]([O-])c1cccc(S(=O)(=O)N2CCCCCC2)c1`, the inhibition was -7% (inactive).
`CCN1CCC2(CC1)N=C(c1ccc(F)cc1)C(=S)N2C(=O)c1ccc(C)cc1`: the inhibition was -10% (inactive).
With `Cc1ccc2c(=O)oc(N(C)C)nc2c1` the figure was 1% (inactive).
The value for `Cc1cc(C)c(C(N)=O)c(Cl)n1` was -2% (inactive); that for `CCOC(=O)c1ccc(NC(=O)C2CC(=O)Nc3nc4ccccc4n32)cc1` (configuration not stated) was 2% (inactive); that for `CCn1c(N)c(Br)c(=O)[nH]c1=O` was -2% (inactive).
The value for `C#Cc1ccc([C@@H]2C=C(C(=O)O)O[C@H](OCCCCO)C2)cc1` was -4% (inactive).
As for `CCN(CC)CC1(O)CCN(C(=O)c2ccc(Cl)c(Cl)c2)CC1`, the inhibition was 0% (inactive).
With `CCC(CC)c1nnc(NC(=O)/C=C/c2ccco2)s1` the figure was -8% (inactive).
With `O=C(NCc1ccco1)C(=O)c1cn(CC(=O)N2CCCCCC2)c2ccccc12` the figure was -2% (inactive); with `COc1ccc(CNC(=O)CCCn2nc(C)c([N+](=O)[O-])c2C)cc1`, -4% (inactive); with `O=C(N1CCCC1)C12CC3CC(C1)CC(C(=O)N1CCCC1)(C3)C2`, -4% (inactive).
The value for `Cc1ccccc1CN(c1ccc(C(=O)NCC2CCCO2)cc1)S(C)(=O)=O` (configuration not stated) was -6% (inactive); that for `O=C(c1cccc(F)c1)N1CCN(c2ccc([N+](=O)[O-])c3cccnc23)CC1` was -4% (inactive).
Take `COc1cccc(C(=O)N2CCCC(CCC(=O)NCc3ccc(F)c(F)c3)C2)c1` (configuration not stated): the inhibition was -1% (inactive).
With `CCOC(=O)CCCNC(=O)COC(=O)c1cc(Br)c(Br)s1` the figure was 2% (inactive); with `Cc1ccccc1-c1n[nH]c(=S)n1/N=C/c1ccc(-c2ccccc2Br)o1`, -1% (inactive); with `CC1CCCC(C)N1/N=C/c1ccccc1OC(F)F` (configuration not stated), 2% (inactive).
Take `O=C1NC(c2ccccc2)CCC1(Cl)Cl` (configuration not stated): the inhibition was -5% (inactive).
With `O=C(O)CC(SCC(=O)Nc1ccc(Br)cc1)C(=O)O` (configuration not stated) the figure was -2% (inactive); with `COc1cc(Cl)c(C)cc1NC(=O)COC(=O)c1cc(SC)ccc1Cl`, -6% (inactive).
The value for `COC(=O)c1ccccc1SC1CC(=O)N(c2cccc(C)c2)C1=O` (configuration not stated) was -2% (inactive).
The value for `Cc1ccc(NC(=O)Nc2nnc(-c3ccncc3)s2)cc1` was -2% (inactive).
Turning to `OCCn1c(-c2ccccc2)csc1=Nc1ccccc1`, the inhibition is -3% (inactive).
The value for `COc1ccccc1N1CCN(/N=C\C(Br)=C\c2ccccc2)CC1` was -1% (inactive); that for `Cc1nc2c(C(=O)NCc3cccs3)cnn2c(C)c1Cc1ccc(F)cc1` was 1% (inactive).
The value for `O=C(CN(c1cccc(Cl)c1)S(=O)(=O)c1ccccc1)NN=C1CCCC1` was -1% (inactive); that for `CC(C)C(=O)Nc1c(O)c2ccccc2[nH]c1=O` was -4% (inactive).
The value for `Cc1cc(C(=O)CCl)c(C)n1CC1COc2ccccc2O1` (configuration not stated) was 0% (inactive).
Take `COc1cccc2c(N/N=C/c3ccco3)cc(C)nc12`: the inhibition was 0% (inactive).
On to `CCc1ccccc1N1C(=O)C2C3CC(=O)C(c4ccccc43)C2C1=O` (configuration not stated), for which the inhibition was -2% (inactive).
With `Cn1nnnc1-c1cc(Cl)cc(Cl)c1` the figure was 0% (inactive).
With `O=C(Oc1ccccc1Cl)c1ccc(N2CCOCC2)c([N+](=O)[O-])c1` the figure was 3% (inactive); with `COc1ccc(Nc2nc(N)nc(CSC(=S)N3CCC(C)CC3)n2)cc1`, 20% (inactive).
With `CC1CCN(c2ccc(C(=O)Nc3nnc(C4CC4)s3)cc2[N+](=O)[O-])CC1` the figure was -12% (inactive); with `NS(=O)(=O)c1cccc(NC(=O)COC(=O)/C=C/c2ccco2)c1`, -2% (inactive); with `N#CC1=C(N)Oc2[nH]c(=S)[nH]c(=O)c2C12C(=O)Nc1ccccc12` (configuration not stated), -1% (inactive).
